Several values for one entry are separate records, joined by “and”; a condition that tells them apart may be missing. Equal values may be shown once. Values without a mark were called inactive.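 Rule for the calls: active = compounds whose cell count with miR-34 switched on is under 0.7 times the count with it off; inactive = the rest.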
test: sensitizers of A549 cells to miR-34 induction, primary screen, imaging, A549 dox-inducible miR-34, nuclei and caspase counts (AID 1347080); conditions: A549 miR-34 inducible, Hoechst nuclei count, 48 h; hits give low values; cell number ratio, induced over uninduced; note: test concentration not given here

Point of comparison: `CCCCC[C@H](O)/C=C/[C@H]1C=CC(=O)[C@H]1CCCCCCC(=O)O`, fold change 0.88. Against it:
- CCCCCCCCCCCCCCP(=O)(O)O — higher, 0.898
- CCCCCCCC/C=C\CCCCCCCC(=O)NCC(=O)O — higher, 1.05
- CCCCCCCCCCCCCCCC(=O)N[C@H]1CCOC1=O — higher, 0.999
- CCCCC[C@H](O)/C=C/[C@H]1C=CC(=O)[C@H]1C/C=C\CCCC(=O)O — higher, 1.06
- CCCCC[C@H](O)C/C=C1/C(=O)C[C@H](O)[C@@H]1C/C=C\CCCC(=O)O — higher, 0.935
- COc1cc(/C=C/C(=O)N2CCCCCC2)cc(OC)c1OC — higher, 0.968
- CCCCCCCCCCCCCCCCCCCCCCCC(=O)NCCS(=O)(=O)O — higher, 0.987
- CC(C)OC(=O)CCC/C=C\C[C@@H]1[C@@H](/C=C/[C@@H](O)CCc2ccccc2)[C@H](O)C[C@@H]1O — higher, 0.961
- Cc1ccccc1C#Cc1ccc(CCC(=O)O)cc1 — higher, 1.11
- CCCCC/C=C\C/C=C\C/C=C\C/C=C\CCCC(=O)OCc1ccsc1 — higher, 0.989
- COC(=O)CCC[C@H](O)[C@H](O)CO — higher, 1.05
- CS(=O)(=O)NC(=O)CCCCCCCCCC=C(Br)Br — lower, 0.853
- CCCCC/C=C\C/C=C\CC/C=C\CCCC(=O)OC — higher, 0.951
- COc1ccc2c(c1)c(CC(=O)NCCc1ccccc1)c(C)n2C(=O)c1ccc(Cl)cc1 — higher, 1.02
- c1ccc2c(NCCCCCCCNc3c4c(nc5ccccc35)CCCC4)c3c(nc2c1)CCCC3 — higher, 1.06
- CCCCC/C=C\C/C=C\C/C=C\C/C=C\CCCC(=O)NC[C@]1(C)CCC[C@]2(C)c3ccc(C(C)C)cc3CC[C@@H]12 — higher, 0.99
- CCCCC[C@H](O)/C=C/[C@@H]1[C@@H](CCCCC(CC(=O)O)OC)[C@@H](O)C[C@H]1O (some centres undefined) — higher, 0.924
- CCCCC(C)(C)[C@H](O)/C=C/[C@H]1C=CC(=O)[C@@H]1C/C=C\CCCC(=O)O — higher, 0.967
- CCCCCCCCCCCCCCCCC/C=C\C(=O)O — lower, 0.872
- CCCOCCCCCCCCCC(=O)O — higher, 1.02
- CC(=O)O[C@@]12CO[C@@H]1C[C@H](O)[C@@]1(C)C(=O)[C@H](OC(=O)O)C3=C(C)[C@@H](OC(=O)[C@H](O)[C@@H](NC(=O)c4ccccc4)c4ccccc4)C[C@@](O)([C@@H](OC(=O)c4ccccc4)C12)C3(C)C (some centres undefined) — higher, 1.13
- CCCCCC/C=C\CCCC(=O)CC(=O)N[C@H]1CCOC1=O — higher, 1.06
- C[C@@H]1CC[C@H]2[C@@H](C)C(O)O[C@@H]3OC4(C)CC[C@@H]1[C@]32OO4 (some centres undefined) — lower, 0.843
- COc1ccc(/C=C/c2cc(Cl)cc(Cl)c2)cc1 — higher, 1.04
- CCCCC[C@H](O)/C=C/[C@H]1C(=O)C[C@H](O)[C@@H]1C/C=C\CCCC(=O)OCC(O)CO (some centres undefined) — higher, 1.06
- CCCCC/C=C\CCCCCCCCCCCCC(=O)O — higher, 0.9
- CCCCC/C=C\C=C1\C(=O)CC[C@@H]1C/C=C\CCCC(=O)O — higher, 0.94
- CCCCCCCCCCCCC/C=C/[C@@H](O)[C@H](CO)NC(=O)CCCCC — higher, 0.988
- CCCCCC(=O)OC[C@H](CO)OC(=O)CCCCC — higher, 0.964
- CCCCCCCC/C=C\CCCCCCCCCCCC(=O)O — higher, 1.01
- CCCCCCCCCCCCCCCCOC[C@H](COP(=O)([O-])OCC[N+](C)(C)C)SC(=O)CCCCCC — higher, 0.987
- CCCCCCCCCCCC(=O)c1nc2ncccc2o1 — higher, 0.934
- CC(C(=O)Nc1cccc(N=Cc2c(O)ccc3ccccc23)c1)c1ccccc1 (centres undefined) — higher, 0.971
- CCCC[C@H](CCC(=O)O)NC(=O)CCCCCCc1ccccc1 — higher, 0.993
- CCOC(=O)c1ccc(N=Nc2ccc(O)c(CC(=O)O)c2)cc1 — higher, 0.95
- CCCCCCCCCCCCCCCC(=O)OCC — lower, 0.854
- Clc1ccc(/C=C/c2cc(Cl)cc(Cl)c2)cc1 — higher, 1.02

In the case of `CCCCC/C=C\C/C=C\C/C=C\C/C=C\CCCC(=O)O[C@H](COCCCCCCCCCCCCCCCC)COP(=O)([O-])OCC[N+](C)(C)C`, the fold change is reported as 0.94 and 0.936.
